Only some compounds are listed: those with a hit (about 2.8% of all), similar ones and a draw of the others.
Peg3 prom inh – inhibitors of Peg3 promoter | 360,000 tested, 1.7% active | HeLa PEG-Prom luciferase reporter, luminescence, overnight | inhibition, % at 20 µM;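 active means inhibition of at least 50% at 20 µM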
Shn3 3UTR inh – inhibitors of Schnurri-3 3'UTR reporter in osteoblasts | 360,000 tested, 0.52% active | Clone20 osteoblast Shn3 3'UTR firefly luciferase, 24 h | inhibition, % at 12.5 µM;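 active means mean inhibition of at least 75% with every replicate also reaching 75%; inconclusive means mean inhibition at least 75% but some replicate below; inactive means mean inhibition below 75%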
CF NFkB inh – inhibitors of cystic fibrosis induced NF-kB; KKLEB NF-kB-GFP reporter, PAF-induced, GFP fluorescence overnight; 360,000 tested, 0.86% active; inhibition, % at 5 µM; AID 588850;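 active means at least 50% inhibition at 5 µM, scaled per plate between neutral and stimulator controls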;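 further: PAF is a Pseudomonas aeruginosa culture filtrate used as stimulus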
KKLEB cytotox – reduces viability of KKLEB cystic fibrosis airway cells | 360,000 tested, 0.36% active | KKLEB CF airway cells viability, ATPlite luminescence, overnight; stronger effect = lower value; cells stimulated with P. aeruginosa culture filtrate | activity change (cytotoxicity), % at 5 µM | AID 602141;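 active means corrected activity change at or below -50% at 5 µM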
MITF TRPM1 inh – inhibitors of MITF-driven TRPM1 promoter in melanoma cells | SK-MEL-5 TRPM1 promoter luciferase, 24 h | inhibition, % at 12.5 µM | 330,000 tested, 0.83% active;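 active means mean inhibition across replicates of 60% or more, whatever share of single replicates reaches that level; inconclusive means some that reach 60%, reason not given; inactive means mean inhibition across replicates below 60%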
HIF-2a inh – HIF-2a inhibition. 786-0 RCC cells HIF-2a reporter, luciferase luminescence, overnight. inhibition, % at 18.8 µM. 360,000 tested, 0.72% active;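 active means inhibition of the luminescence signal of 40% or more relative to plate controls, in a single-dose primary screen at 18.75 µM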
Numbers stand for hits; – = inactive; ? = inconclusive; · = not tested or not shown.

SMILES	Peg3 prom inh	Shn3 3UTR inh	CF NFkB inh	KKLEB cytotox	MITF TRPM1 inh	HIF-2a inh
COc1ccc(C(=O)Nc2cc(C)nn2-c2cccc(F)c2)cc1OC	–	–	–	–	–	–
Cc1ccc(C(C)C)c(OCc2ccc(C(=O)N/N=C/c3cccc(O)c3O)cc2)c1	–	93.6	–	–	82.7	71.0
CCn1nc(C)c(CN2CCC(C(=O)Nc3cccc(-c4cccc(Cl)c4)c3)CC2)c1C	68	–	–	–	–	–
CCCCC[C@@H]1[C@H]2[C@H]3C(=O)N(c4ccccc4)C(=O)[C@H]3CC(=O)[C@H]2[C@H](c2ccccc2)N1S(=O)(=O)c1ccc(C)cc1	–	–	–	–	·	–
O=C(COc1ccc(/C=N/NC(=O)c2cc3ccccc3o2)cc1Cl)Nc1ccccc1	107.7	–	89.8	-92.7	95.3	–
O=C(NCCNC(=O)c1ccc(-c2cc(Cl)ccc2Cl)o1)c1cnccn1	–	–	–	–	·	–
CCN(CC(=O)Nc1c(F)cccc1F)C(=O)c1cccn1C	–	–	–	–	·	–
N/C(=N\OC(=O)Nc1ccccc1)c1ncc([N+](=O)[O-])s1	–	–	–	–	68	–
C=CCC[C@H](Cc1ccc(F)cc1)C(=O)OC[C@@H](Cc1c[nH]c2ccccc12)NC(=O)[C@@H](CC=C)CC(=O)N(CCO)Cc1ccccc1	–	–	–	–	–	–
CNC(=S)NC1(C)CCS(=O)(=O)C1 (stereo not given)	–	–	–	–	–	–
O=C(Nc1cccc(Cl)c1)c1nc[nH]c1C(=O)NCCCNC(=O)c1[nH]cnc1C(=O)Nc1cccc(Cl)c1	56.6	–	–	–	–	–
Cc1ccccc1COc1cccc(/C=N/NC(=O)c2nnn(-c3nonc3N)c2C)c1	74	–	–	–	–	–
COc1cccc(NC(=O)Nc2nnc(-c3ccccc3SCc3ccccc3)s2)c1	–	–	–	–	–	–
O=C(COC(=O)c1ccccc1Br)Nc1ccccc1F	–	–	–	–	–	–
COc1ccc(-c2c(-c3ccsc3)oc3c2C(O)CCC3)cn1 (stereo not given)	·	·	·	·	·	–
CC(C)CN1CCN(C(=O)COC(=O)c2ccc(S(C)(=O)=O)c([N+](=O)[O-])c2)CC1	97	–	79	–	·	94
O=[N+]([O-])c1ccc(N/N=C/c2sc(N3CCOCC3)nc2-c2ccccc2)c(S(=O)(=O)Nc2ccccc2Cl)c1	68	87	–	–	65	–
COc1ccc(CCN2C(=O)c3[nH]nc(-c4ccccc4O)c3C2c2cccc(Cl)c2)cc1 (stereo not given)	98	–	–	–	–	–
O=C(Nc1nc2c(F)cc(F)cc2s1)c1ccccn1	75	88	–	–	65	–
O=C(Nc1ccc(Nc2ccccc2)cc1)c1ccc(Cl)c([N+](=O)[O-])c1	–	–	–	–	–	–
O=C(NCCCCO)c1ccc2c3c(cccc13)CC2	–	–	–	–	–	–
CC[C@H](C)[C@@H]1OC(=O)[C@@H](C)[C@@H](CC)NC(=O)[C@H](C)N(C)C(=O)C(C)(C)C(=O)C(C)NC(=O)[C@H](Cc2ccccc2)N(C)C(=O)[C@H](C(C)C)N(C)C(=O)CNC(=O)[C@H](CC(C)C)N(C)C(=O)CNC1=O (stereo not given in full)	87.2	–	90.6	-96.6	·	–
CCCC/C=C1\CCc2c([nH]c3ccccc23)C1=O	–	–	–	–	–	–
CC(C)Oc1ccc(C(CCNCc2ccc(O)cc2)c2ccccc2)cc1 (stereo not given)	106	–	–	–	86	–
O=C(Nc1cc2c(cc1Cl)-c1ccc([N+](=O)[O-])cc1C2=NO)C(F)(F)F	57	–	–	–	–	–
SMILES	Peg3 prom inh	Shn3 3UTR inh	CF NFkB inh	KKLEB cytotox	MITF TRPM1 inh	HIF-2a inh
CC(=O)Nc1ccc(S(=O)(=O)NC2=C(N3CCN(C)CC3)C(=O)c3ccccc3C2=O)cc1	–	–	–	–	83	–
CCC(C)C(NC(=O)OCc1ccccc1)C(=O)NC(Cc1ccc(O)cc1)C(=O)OC (stereo not given)	–	–	–	–	–	–
CC1CCN(c2ccccc2NC(=O)c2ccc(N3CCOCC3)c([N+](=O)[O-])c2)CC1	–	–	–	-54	–	–
O=C1/C(=C/c2ccccc2F)SC(=S)N1CCC(=O)N1CCCCC1CCO (stereo not given)	53	–	–	–	–	–
Cc1ccc(C(=O)NNC(=O)CCCN2C(=O)/C(=C/c3ccccc3Cl)SC2=S)cc1	–	–	–	–	–	86.7
Cc1ccc(N(C)S(=O)(=O)c2cccc(C(=O)NC3CC(C)(C)NC(C)(C)C3)c2)cc1	–	–	–	–	–	–
Cc1noc2ncnc(Oc3cc(Cl)ccc3Cl)c12	94	–	–	–	–	–
OCCN(CCO)CC(O)COc1ccc(Br)cc1 (stereo not given)	–	–	–	–	–	–
COc1cc(N=Nc2ccc(Br)cc2)cc(C=O)c1O	–	–	84.9	–	·	–
CCCCCn1c(N(C)Cc2ccccc2)nc2c1c(=O)[nH]c(=O)n2C	55	–	–	–	–	–
O=C(O)COc1ccc(C=C2SC(=S)N(c3ccccc3)C2=O)cc1	–	–	–	–	–	43
Cc1cc(C)c(S(=O)(=O)Nc2ccc(O)cc2)c(C)c1	–	–	–	–	–	–
N#C/C(=C/c1ccc(N2CCOCC2)o1)c1ccc(Cl)cc1	–	91	–	–	–	–
COc1ccc(CC(N)c2csc(Nc3ccc(C(C)=O)cc3)n2)cc1 (stereo not given)	–	–	–	–	·	–
COC(=O)c1ccc(/C=C/C(=O)OCC(=O)Nc2sccc2C(N)=O)cc1	89	–	–	–	–	–
CCCCN(CC)Cc1ccc(CNC(=S)Nc2c(C)cc(C)cc2C)o1	–	–	–	–	–	–
CCCCCn1c(N2CCC(Cc3ccccc3)CC2)nc2c1c(=O)[nH]c(=O)n2C	64	–	–	–	–	–
COc1cccc(CNc2nc(NCC3CC3)nc3ccsc23)c1	–	86	–	–	·	–
O=C(Nc1nc(-c2ccccc2)cs1)c1ccc2c(=O)n3c(nc2c1)CCCCC3	74	–	–	–	–	–
Cc1ccc(C(CC(=O)NCCCN(C)C)c2ccc(OC(C)C)cc2)cc1 (stereo not given)	–	–	–	–	–	–
CNc1nc(NCc2cccc(OC)c2)c2sccc2n1	–	–	–	–	·	–
O=C(Nc1nc(-c2ccccc2)cs1)c1ccc(N2CCOCC2)c([N+](=O)[O-])c1	67	–	–	–	80	–
C=CCOc1ccc(Br)cc1CNC(C)(C)C	–	–	–	–	–	–
